Results from PubChem BioAssay (EPA / NIEHS).
Records with an inconclusive call do not appear. Activity calls are given as the source filed them. How the source made its calls, unless noted: active means hit-call score of the fitted dose curve at least 0.9, where 1 is the maximum; inactive means score below 0.9.

Columns and labels:
[1] = BSK_LPS_PGE2: BioMAP Diversity Plus: LPS Assay for Prostaglandin E2 (PGE2) Biomarker Activity (AID 2283082); conditions: primary human HUVEC with PBMC; actives raise or lower the signal
Outline: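 Endpoint derived from bidirectional curve fitting versus DMSO of ELISA-measured PGE2 in LPS-stimulated human primary vascular co-culture (HUVEC with PBMC) harvested at 24 h.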

[2] = read-out: Macrophage colony-stimulating factor (MCSF), CSF1 (gene 1435); test: BSK_LPS_MCSF: BioMAP Diversity Plus: LPS Assay for Macrophage colony-stimulating factor (MCSF) Biomarker Activity (AID 2283083); conditions: primary human HUVEC with PBMC; actives raise or lower the signal
Outline: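 ELISA readout of M-CSF after 24 h compound exposure in a human endothelial/PBMC co-culture. Activity, in either direction, is fitted relative to DMSO vehicle.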

[3] = read-out: Tissue Factor, F3 (gene 2152); test: BSK_LPS_TissueFactor: BioMAP Diversity Plus: LPS Assay for Tissue Factor Biomarker Activity (AID 2283084); conditions: primary human HUVEC with PBMC; actives raise or lower the signal
Outline: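 ELISA signal for cell-surface Tissue Factor (CD142) was read 24 h after compound dosing of an LPS-stimulated human endothelial–PBMC primary co-culture. Gain or loss of signal was scored relative to DMSO.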

[4] = read-out: Tumor necrosis factor (Homo sapiens) (UniProt P01375); test: BSK_LPS_TNFa: BioMAP Diversity Plus: LPS Assay for Tumour Necrosis Factor alpha (TNFa) Biomarker Activity (AID 2283085); conditions: primary human HUVEC with PBMC; actives raise or lower the signal
Outline: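 Primary human vascular co-culture of HUVEC and PBMC; TNFa ELISA 24 h after treatment, analysed as increase or decrease relative to DMSO control.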

[5] = read-out: CD38, CD38 (gene 952); test: BSK_SAg_CD38: BioMAP Diversity Plus: SAg Assay for CD38 Biomarker Activity (AID 2283087); conditions: primary human HUVEC with PBMC; actives raise or lower the signal
Outline: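 Fluorescence ELISA of cell-surface CD38 served as the read-out, with either increase or decrease fitted against DMSO controls. Cells were a human umbilical vein endothelium plus PBMC co-culture under SEB/TSST-1 stimulation, measured 24 h after dosing.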

[6] = read-out: CD40, CD40 (gene 958); test: BSK_SAg_CD40: BioMAP Diversity Plus: SAg Assay for CD40 Biomarker Activity (AID 2283088); conditions: primary human HUVEC with PBMC; actives raise or lower the signal
Outline: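 Compounds were dosed onto a human primary endothelial–PBMC co-culture, and after 24 h CD40 was quantified by ELISA using a fluorescence signal. Activity in either direction was fitted relative to DMSO.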

[7] = read-out: CD69, CD69 (gene 969); test: BSK_SAg_CD69: BioMAP Diversity Plus: SAg Assay for CD69 Biomarker Activity (AID 2283089); conditions: primary human HUVEC with PBMC; actives raise or lower the signal
Outline: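 ELISA, fluorescence read-out: CD69 on human umbilical vein endothelial cell + PBMC co-culture, 24 h post-dosing. Gain or loss of signal fitted bidirectionally against DMSO baseline.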

[8] = read-out: Monocyte Chemoattractant Protein-1 (MCP1), CCL2 (gene 6347); test: BSK_SAg_MCP1: BioMAP Diversity Plus: SAg Assay for Monocyte Chemoattractant Protein-1 (MCP1) Biomarker Activity (AID 2283090); conditions: primary human HUVEC with PBMC; actives raise or lower the signal
Outline: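 MCP-1 levels in the endothelial–PBMC SAg co-culture were quantified by ELISA at 24 h post-dosing; both increases and decreases versus DMSO scored. Cytotoxicity monitored by SRB total protein in parallel cultures.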

[9] = read-out: E-selectin (Homo sapiens) (UniProt P16581); test: BSK_SAg_Eselectin: BioMAP Diversity Plus: SAg Assay for Eselectin Biomarker Activity (AID 2283091); conditions: primary human HUVEC with PBMC; actives raise or lower the signal
Outline: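 Co-culture: HUVEC + PBMC. Dose compound; 24 h. ELISA for E-selectin. Bidirectional fit vs DMSO.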

[10] = read-out: Monokine induced gamma interferon (MIG), CXCL9 (gene 4283); test: BSK_SAg_MIG: BioMAP Diversity Plus: SAg Assay for Monokine induced gamma interferon (MIG) Biomarker Activity (AID 2283092); conditions: primary human HUVEC with PBMC; actives raise or lower the signal
Outline: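 ELISA readout of MIG/CXCL9; primary human umbilical vein endothelial cells co-cultured with peripheral blood mononuclear cells; 24 h post-dose; gain/loss fit vs DMSO baseline.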

[11] = read-out: Interleukin-8 (IL8), CXCL8 (gene 3576); test: BSK_SAg_IL8: BioMAP Diversity Plus: SAg Assay for Interleukin-8 (IL8) Biomarker Activity (AID 2283094); conditions: primary human HUVEC with PBMC; actives raise or lower the signal
Outline: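 In this co-culture of human umbilical vein endothelium with peripheral blood mononuclear cells, IL-8 is assayed by ELISA at 24 h. DMSO serves as baseline for bidirectional curve fitting.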

[12] = BSK_SAg_Proliferation: Cell Proliferation Assessment in the BioMAP Diversity Plus: SAg Assay (AID 2283095); conditions: primary human HUVEC with PBMC;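 further: relative cell number as total protein by SRB absorbance in sub-confluent culture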
Outline: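 Readout is SRB-stained protein (560 nm) in a primary human HUVEC and PBMC co-culture; sub-confluent cultures are read at 96 h. Activity is fitted bidirectionally using DMSO as baseline.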

[13] = BSK_SAg_SRB: Viability Assessment in the BioMAP Diversity Plus: SAg Assay (AID 2283096); conditions: primary human HUVEC with PBMC;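 further: cells read one day after compound addition; hits may be either gain or loss of signal compared with DMSO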
Outline: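 Total protein by sulforhodamine B staining, 24 h after dosing, in HUVEC–PBMC co-culture; DMSO-referenced bidirectional fitting.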

[14] = biological target: human CYP2A6, CYP2A6 (gene 1548) (UniProt P11509); test: NVS_ADME_hCYP2A6: NovaScreen (NVS) CYP450-related Enzyme Activity (ADME) Assay for human CYP2A6 (AID 2283099; active means hit-call score of the fitted dose curve at least 0.9, where 1 is the maximum)
Outline: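 Fluorescent substrate turnover by recombinant CYP2A6 (insect cell source), 0.5 h read. Screen: 10 uM, duplicate; threshold hits (e.g. 30% inhibition) → singleton concentration-response, top 20 uM. Positive and negative controls on every plate.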

[15] = biological target: human CYP2B6, CYP2B6 (gene 1555) (UniProt P20813); test: NVS_ADME_hCYP2B6: NovaScreen (NVS) CYP450-related Enzyme Activity (ADME) Assay for human CYP2B6 (AID 2283101; active means hit-call score of the fitted dose curve at least 0.9, where 1 is the maximum)
Outline: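 Fluorescence-based enzyme activity of recombinant human CYP2B6, measured 1 h post-dose against acetonitrile vehicle baseline. Screened at a single concentration of 10 uM in duplicate before concentration-response follow-up.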

[16] = read-out: Vascular cell adhesion molecule 1 (VCAM1), VCAM1 (gene 7412); test: BSK_LPS_VCAM1: BioMAP Diversity Plus: LPS Assay for Vascular cell adhesion molecule 1 (VCAM1) Biomarker Activity (AID 2283086); conditions: primary human HUVEC with PBMC; actives raise or lower the signal
Outline: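 Primary human vascular co-culture (umbilical vein endothelium plus PBMC) stimulated with LPS received chemical; 24 h later VCAM-1 was read by ELISA. Overt cytotoxicity was assessed by sulforhodamine B staining of parallel cultures at the same time point.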

[17] = BSK_SAg_PBMCCytotoxicity: PBMC Cytotoxicity Assessment in the BioMAP Diversity Plus: SAg Assay (AID 2283093); conditions: primary human HUVEC with PBMC;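 further: PBMC viability measured as Alamar Blue reduction fluorescence at 546/580 nm; fitted both ways against DMSO so a hit may be loss or gain of signal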
Outline: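 Compound added to 75,000 PBMC/well for 1 h; SEB and TSST-1 then added at 20 ng/mL final each; 90 h incubation; Alamar Blue 6 h; read 546/580 nm ex/em. Activity fitted bidirectionally relative to DMSO baseline.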

[18] = biological target: human CYP1A2, CYP1A2 (gene 1544) (UniProt P05177); test: NVS_ADME_hCYP1A2: NovaScreen (NVS) CYP450-related Enzyme Activity (ADME) Assay for human CYP1A2 (AID 2283102; active means hit-call score of the fitted dose curve at least 0.9, where 1 is the maximum;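 further: fluorescence from turnover of a fluorogenic substrate by recombinant insect-cell CYP1A2; potency for inhibition since loss of fluorescence marks reduced CYP1A2 activity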)
Outline: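 rec. hCYP1A2 (insect cells), cell-free; fluorogenic substrate; 0.5 h; FI read. Baseline = acetonitrile; signal loss = inhibition. 10 uM duplicate primary → conc. series for actives.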

[19] = biological target: human CYP1A1, CYP1A1 (gene 1543) (UniProt P04798); test: NVS_ADME_hCYP1A1: NovaScreen (NVS) CYP450-related Enzyme Activity (ADME) Assay for human CYP1A1 (AID 2283100; active means hit-call score of the fitted dose curve at least 0.9, where 1 is the maximum)
Outline: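 Recombinant hCYP1A1 + fluorogenic substrate, cell-free; 1 h; fluorescence read. Single-point 10 uM (duplicate) → concentration series, max 20 uM. Acetonitrile negative control.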

Measured: AC50

E-selectin (Homo sapiens), sequence (P16581 whole entry, looked up): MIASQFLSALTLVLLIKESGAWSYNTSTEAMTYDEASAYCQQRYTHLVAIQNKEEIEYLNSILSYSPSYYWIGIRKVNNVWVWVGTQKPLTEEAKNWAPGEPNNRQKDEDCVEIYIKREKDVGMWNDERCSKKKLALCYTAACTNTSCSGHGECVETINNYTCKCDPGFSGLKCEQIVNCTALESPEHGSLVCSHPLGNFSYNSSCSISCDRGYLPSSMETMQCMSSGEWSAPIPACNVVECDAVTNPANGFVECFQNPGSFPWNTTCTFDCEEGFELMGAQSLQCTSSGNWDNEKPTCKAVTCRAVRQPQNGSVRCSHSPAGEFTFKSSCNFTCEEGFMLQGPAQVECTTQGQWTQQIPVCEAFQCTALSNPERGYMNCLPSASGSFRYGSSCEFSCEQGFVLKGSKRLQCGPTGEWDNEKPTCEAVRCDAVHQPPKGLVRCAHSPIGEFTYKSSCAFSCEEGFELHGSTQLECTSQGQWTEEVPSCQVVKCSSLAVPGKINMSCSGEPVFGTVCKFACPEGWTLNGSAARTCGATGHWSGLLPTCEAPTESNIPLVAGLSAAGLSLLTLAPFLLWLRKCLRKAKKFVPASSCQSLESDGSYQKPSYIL
Tumor necrosis factor (Homo sapiens), sequence (P01375 whole entry, looked up): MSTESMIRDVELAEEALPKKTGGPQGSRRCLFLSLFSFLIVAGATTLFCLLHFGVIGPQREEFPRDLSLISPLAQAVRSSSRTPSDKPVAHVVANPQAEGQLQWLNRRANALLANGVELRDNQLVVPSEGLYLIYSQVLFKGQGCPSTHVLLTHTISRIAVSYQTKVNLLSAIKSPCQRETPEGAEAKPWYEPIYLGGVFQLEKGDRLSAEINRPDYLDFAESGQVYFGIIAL
human CYP2B6, CYP2B6 (gene 1555), sequence (P20813 whole entry, looked up): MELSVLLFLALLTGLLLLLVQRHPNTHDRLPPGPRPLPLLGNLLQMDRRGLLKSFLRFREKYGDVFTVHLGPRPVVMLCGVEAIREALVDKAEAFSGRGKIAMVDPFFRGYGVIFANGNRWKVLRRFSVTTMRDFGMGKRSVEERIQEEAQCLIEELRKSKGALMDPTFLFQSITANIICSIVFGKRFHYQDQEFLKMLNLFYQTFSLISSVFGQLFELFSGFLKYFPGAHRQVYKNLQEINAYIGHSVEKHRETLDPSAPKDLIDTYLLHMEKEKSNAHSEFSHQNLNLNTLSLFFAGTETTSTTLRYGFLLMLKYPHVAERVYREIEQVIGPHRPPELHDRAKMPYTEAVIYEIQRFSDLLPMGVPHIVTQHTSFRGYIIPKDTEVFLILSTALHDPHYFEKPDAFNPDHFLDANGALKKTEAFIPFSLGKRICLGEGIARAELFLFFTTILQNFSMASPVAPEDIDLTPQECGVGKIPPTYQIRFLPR
human CYP2A6, CYP2A6 (gene 1548), sequence (P11509 whole entry, looked up): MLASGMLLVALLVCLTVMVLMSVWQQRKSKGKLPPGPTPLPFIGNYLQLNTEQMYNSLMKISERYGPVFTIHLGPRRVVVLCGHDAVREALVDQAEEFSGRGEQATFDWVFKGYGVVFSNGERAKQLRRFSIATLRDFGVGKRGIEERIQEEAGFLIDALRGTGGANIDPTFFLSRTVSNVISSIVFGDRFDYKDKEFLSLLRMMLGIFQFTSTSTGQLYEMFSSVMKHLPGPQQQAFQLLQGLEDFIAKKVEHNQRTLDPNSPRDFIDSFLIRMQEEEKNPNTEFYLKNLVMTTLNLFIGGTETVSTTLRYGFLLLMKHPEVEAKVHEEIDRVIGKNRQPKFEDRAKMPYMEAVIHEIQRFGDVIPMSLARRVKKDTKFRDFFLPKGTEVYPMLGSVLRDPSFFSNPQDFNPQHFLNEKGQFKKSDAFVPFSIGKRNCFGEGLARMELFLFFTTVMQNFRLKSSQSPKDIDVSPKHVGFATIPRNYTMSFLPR
human CYP1A2, CYP1A2 (gene 1544), sequence (P05177 whole entry, looked up): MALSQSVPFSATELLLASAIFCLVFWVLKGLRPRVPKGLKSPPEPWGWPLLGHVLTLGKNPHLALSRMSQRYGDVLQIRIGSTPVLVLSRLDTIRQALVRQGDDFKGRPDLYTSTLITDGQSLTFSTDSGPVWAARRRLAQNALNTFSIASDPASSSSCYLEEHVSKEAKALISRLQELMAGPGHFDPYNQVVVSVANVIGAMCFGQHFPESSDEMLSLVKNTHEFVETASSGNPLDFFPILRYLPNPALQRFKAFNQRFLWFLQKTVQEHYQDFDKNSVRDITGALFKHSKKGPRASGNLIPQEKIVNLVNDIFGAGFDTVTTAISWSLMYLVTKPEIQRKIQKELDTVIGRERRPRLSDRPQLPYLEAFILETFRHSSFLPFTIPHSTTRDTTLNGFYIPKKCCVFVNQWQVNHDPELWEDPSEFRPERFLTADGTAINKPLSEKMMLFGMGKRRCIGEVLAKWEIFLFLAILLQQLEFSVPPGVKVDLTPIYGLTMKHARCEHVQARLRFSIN
human CYP1A1, CYP1A1 (gene 1543), sequence (P04798 whole entry, looked up): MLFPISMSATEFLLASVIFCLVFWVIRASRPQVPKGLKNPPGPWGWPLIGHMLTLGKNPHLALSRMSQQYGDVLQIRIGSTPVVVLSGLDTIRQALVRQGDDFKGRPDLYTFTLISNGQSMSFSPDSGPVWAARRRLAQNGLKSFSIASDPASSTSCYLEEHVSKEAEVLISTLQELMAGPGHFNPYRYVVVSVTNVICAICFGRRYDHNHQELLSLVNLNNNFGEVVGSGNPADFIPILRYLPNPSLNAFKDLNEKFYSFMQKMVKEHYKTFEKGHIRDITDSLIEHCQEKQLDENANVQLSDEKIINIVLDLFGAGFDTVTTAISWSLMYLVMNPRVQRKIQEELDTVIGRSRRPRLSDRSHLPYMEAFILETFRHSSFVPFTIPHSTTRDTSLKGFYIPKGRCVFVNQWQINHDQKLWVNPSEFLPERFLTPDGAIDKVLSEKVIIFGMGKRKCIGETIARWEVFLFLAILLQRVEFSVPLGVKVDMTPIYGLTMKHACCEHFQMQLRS

NC1CCCCC1
not listed: [16] | [17] | [18] | [19]
inactive: all other assays above

CCCCC(CC)COP(=O)(OCC(CC)CCCC)OCC(CC)CCCC (stereo unspecified)
inactive: [1] | [2] | [3] | [16] | [6] | [8] | [9] | [10] | [11]
active: [4] 5.46 µM | [12] 5.3 µM

OCC(O)CO
not listed: [13] | [14] | [15] | [16] | [17] | [18] | [19]
inactive: all other assays above

CCCCC(CC)CO (stereo unspecified)
not listed: [8] | [13] | [14] | [15] | [16] | [18] | [19]
inactive: all other assays above

CC(COCC(C)OC(=O)c1ccccc1)OC(=O)c1ccccc1 (stereo unspecified)
active: [18] 8.75 µM
not listed: [5] | [14] | [19]
inactive: all other assays above

CC(=O)OC1CC(C)OC(C)O1 (stereo unspecified)
active: [12] 13.5 µM
not listed: [13] | [14] | [15] | [16] | [18]
inactive: all other assays above

O=C1CCCCC1
not listed: [5] | [7] | [8] | [13] | [14] | [15] | [18] | [19]
inactive: all other assays above

CN(C)CCCN(C)CCCN(C)C
not listed: [13] | [14] | [15] | [16] | [17] | [18] | [19]
inactive: all other assays above

CC1=C(C)S(=O)(=O)CCS1(=O)=O
active: [16] 11.5 µM | [9] 3.97 µM
not listed: [5] | [13] | [14] | [15] | [18] | [19]
inactive: all other assays above
